According to PubChem BioAssay AID1671192 (National Center for Advancing Translational Sciences (NCATS), 2021):
Results filed as inconclusive are left out. A number with no mark means an inactive call. The call rests on the fitted dose curve; in most records, active means well fitted curve in the direction sought with a large enough effect; inconclusive means small, poorly fitted or top-dose-only effect, or another doubt; inactive means no such curve, though single readings can be large or run the other way.

Target: Polyunsaturated fatty acid lipoxygenase ALOX15 (Homo sapiens) (UniProt P16050)
Sequence (P16050 whole entry, looked up): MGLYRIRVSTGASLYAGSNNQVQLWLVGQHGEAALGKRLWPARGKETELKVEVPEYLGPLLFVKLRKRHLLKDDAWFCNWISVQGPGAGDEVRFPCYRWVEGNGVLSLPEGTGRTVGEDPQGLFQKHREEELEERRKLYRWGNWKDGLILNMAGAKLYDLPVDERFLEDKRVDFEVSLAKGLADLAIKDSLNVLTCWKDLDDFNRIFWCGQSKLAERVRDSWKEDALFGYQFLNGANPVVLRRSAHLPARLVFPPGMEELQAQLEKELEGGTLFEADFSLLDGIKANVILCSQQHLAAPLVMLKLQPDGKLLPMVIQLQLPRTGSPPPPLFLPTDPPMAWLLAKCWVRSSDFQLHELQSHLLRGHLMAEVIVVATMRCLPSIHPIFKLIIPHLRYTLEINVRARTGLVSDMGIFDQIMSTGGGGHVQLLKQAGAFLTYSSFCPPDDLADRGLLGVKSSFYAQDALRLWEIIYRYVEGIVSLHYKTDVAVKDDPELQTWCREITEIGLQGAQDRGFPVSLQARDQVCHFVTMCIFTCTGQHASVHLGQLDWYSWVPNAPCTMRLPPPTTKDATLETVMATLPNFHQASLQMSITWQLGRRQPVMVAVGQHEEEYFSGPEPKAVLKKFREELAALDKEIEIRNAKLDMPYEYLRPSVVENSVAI
Experiment: Counterscreen qHTS for inhibitors of human arachidonate 12S-lipoxygenase (ALOX12): ALOX15 Assay; further: 0% is about no effect
Conditions: purified ALOX15 enzyme activity; series mostly up to 110 µM; activity change, negative = inhibition: at the top concentration
Procedure, shortened: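 Purified human ALOX15 (15hLO-1) at 40 nM in 25 mM HEPES, 0.01% Triton X-100, pH 7.5, preincubated with compound 15 min at RT. Then 50 uM arachidonic acid for 30 min; hydroperoxide detected by Fe-xylenol orange as the 573/405 nm absorbance ratio.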

Compared with `O=C(c1ccc(C(F)(F)F)cc1)N1CCn2c(nnc2C2CCCNC2)C1` (configuration not stated), `COc1ccc(C(=O)N2CCn3c(nnc3C3CCNCC3)C2)cc1` is higher in “activity change, negative = inhibition” value: -17.4% for the first, -8.92% for the second.

Going from `NCCC(=O)N1CCC2(CC1)CN(C(=O)Cc1ccc(Cl)cc1)CCO2` to `O=C(O)CCC(=O)N1Cc2ccccc2CC2(CCCN2CC2CCNC2)C1` (configuration not stated), the “activity change, negative = inhibition” value falls from -29% to -30.7%.

First: CN1CC(=O)N(C2CCNCC2)Cc2c(NCCN3CCOCC3)ncnc21
Second: CCC(CC)Nc1ncnc2c1CN(C1CCCNCC1)C(=O)CN2C (configuration not stated)
The “activity change, negative = inhibition” value of the first is lower: -2.01% for the first, 0.531% for the second.

First: COc1ccccc1C(=O)N1CCc2nc(C3CC3)nc(-c3ccc(Cl)cc3)c2C1
Second: O=C(c1ccc(C(F)(F)F)cc1)N1CCc2nc(C3CC3)nc(-c3ccc(Cl)cc3)c2C1
The “activity change, negative = inhibition” value of the first is higher: -18.6% for the first, -41.7% for the second.

Compared with `CN1CC(=O)N(C2CCNC2)Cc2c1ncnc2N1CCC(N2CCCCC2)CC1` (configuration not stated), `CN1CCC(C(=O)N2Cc3ccccc3CC3(CCCCN3CC3CCNCC3)C2)CC1` (configuration not stated) is lower in “activity change, negative = inhibition” value: -8.21% for the first, -19.6% for the second.

Compared with `NCC(=O)N1Cc2ccccc2CC12CCCN(C(=O)c1ccccc1)C2` (configuration not stated), `O=C(O)CCCC(=O)N1Cc2ccccc2CC2(CCCN(Cc3ccccn3)C2)C1` (configuration not stated) is lower in “activity change, negative = inhibition” value: 3.09% for the first, -5.65% for the second.

Going from `COc1cccc(N2C(=O)NC(=NC3CCCCC3)C23CCCN(C(=O)c2ccccc2)C3)c1` (configuration not stated) to `COc1cccc(N2C(=O)NC(=NC3CCCCC3)C23CCCN(Cc2cccnc2)C3)c1` (configuration not stated), the “activity change, negative = inhibition” value rises from -4.65% to -1.65%.

First: Cc1noc(C)c1C(=O)N1Cc2ccccc2CC2(CCCN(CC3CCNC3)C2)C1 (configuration not stated)
Second: CN(C)CC(=O)N1Cc2ccccc2CC2(CCCN(CC3CCNC3)C2)C1 (configuration not stated)
The “activity change, negative = inhibition” value of the first is higher: -7.51% for the first, -21.8% for the second.

Going from `CN1CC(=O)N(c2ccc(Cl)cc2)Cc2c(NCC3CC3)ncnc21` to `COc1cccc([S+](=O)([O-])N2CCn3c(nn(-c4cccc(Cl)c4)c3=O)C2)c1`, the “activity change, negative = inhibition” value rises from -18.4% to -0.101%.

Going from `O=C(C1CCCC1)N1Cc2ccccc2CC2(CCCN(CC3CCNC3)C2)C1` (configuration not stated) to `CCC(=O)N1Cc2ccccc2CC2(CCN(CCc3ccc(C)cc3)CC2)C1`, the “activity change, negative = inhibition” value rises from -12.4% to -7.6%.

First: COc1ccc(CN2CCCC23Cc2ccccc2CNC3=O)cc1OC (configuration not stated)
Second: O=C1NCc2ccccc2CC12CCN(Cc1ccc(Cl)s1)C2 (configuration not stated)
The “activity change, negative = inhibition” value of the first is higher: -13.2% for the first, -19.6% for the second.

Going from `O=C1NCc2ccccc2CC12CCN(Cc1cccc(F)c1F)CC2` to `COc1ccc(N2CC3CCC(C2)N3C(=O)c2ccc3c(c2)OCO3)cc1`, the “activity change, negative = inhibition” value rises from -27.9% to -8.37%.

Compared with `COc1ccc(OC2CN(Cc3cccc4ccccc34)C2)cc1`, `COc1ccc(CN2CC3(C2)C(=O)Nc2ccccc23)cc1` is lower in “activity change, negative = inhibition” value: -16% [at 146 µM] for the first, -29.7% [at 146 µM] for the second.

Going from `FC(F)(F)c1ccc(N2C3CCC2CN(Cc2cccs2)C3)cc1` to `CC(C)CCN1CCn2c(nn(-c3ccc(Cl)cc3)c2=O)C1`, the “activity change, negative = inhibition” value rises from -29.5% [at 146 µM] to -11.9% [at 146 µM].

Going from `O=C1NCc2ccccc2CC12CCCN(CCCc1ccccc1)C2` (configuration not stated) to `Cc1ccc(CCN2CCC3(Cc4ccccc4CNC3=O)C2)cc1` (configuration not stated), the “activity change, negative = inhibition” value rises from -29.9% [at 146 µM] to -2.35% [at 146 µM].

Compared with `COCCNc1ncnc2c1CN(C1CCCNCC1)C(=O)CN2C` (configuration not stated), `CC1CCCN1c1ncnc2c1CN(C1CCCNCC1)C(=O)CN2C` (configuration not stated) is lower in “activity change, negative = inhibition” value: -7.74% [at 146 µM] for the first, -14.6% [at 146 µM] for the second.

Compared with `COc1ccc(CN2CCCC3(Cc4ccccc4CNC3=O)C2)cc1` (configuration not stated), `Cc1ccc(-c2ccccc2CN)cc1Cl` is lower in “activity change, negative = inhibition” value: -6.45% [at 146 µM] for the first, -12% [at 146 µM] for the second.

Going from `O=C(O)c1cccc(-c2ccsc2)c1` to `O=Cc1ccccc1-c1ccc(O)cc1`, the “activity change, negative = inhibition” value falls from 7.2% [at 233 µM] to -7.86% [at 233 µM].

In the case of `CNC1CCCc2ccccc21` (configuration not stated), the “activity change, negative = inhibition” value is reported as -22.1% [at 233 µM].
